# According to PubChem BioAssay (Tox21):
# Records with an inconclusive call do not appear. A call without a number means that no potency is given here. A number with no mark means an inactive call. Calls of active or inactive are those of the source. Unless noted, calls come from the whole dose curve; as a rule, active = well fitted curve in the direction sought with a large enough effect in the repeat runs; inconclusive = weak or mixed curves; inactive = no such curve, though single readings can be large; an effect the other way counts as inactive or inconclusive.
# Experiments:
# [1] = qHTS assay to identify small molecule antagonists of the retinoid acid receptor (RAR) signaling pathway - cell viability counter screen (AID 1159551); note: nearly all actives have a fitted effect of over 35% in size; note: potency is the fitted concentration of half-maximal effect
# Procedure, shortened: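 Following overnight attachment, C3RL4 reporter cells received DMSO-dissolved compounds and then retinol (1 uM final). Six hours later at 37 C, ATP content was measured by CellTiter-Glo luminescence.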
# [2] = qHTS assay to identify small molecule antagonists of the retinoic acid receptor (RAR) signaling pathway (AID 1159552; note: nearly all actives have a fitted effect of over 50% in size; note: potency is the fitted concentration of half-maximal effect)
# Procedure, shortened: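 Overnight-plated C3RL4 reporter cells get compound, then retinol to 1 uM final; plates sit 6 hr at 37 C, 5% CO2. A luciferase reagent is added and light output recorded after 30 min at room temperature.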
# [3] = qHTS assay to identify small molecule antagonists of the estrogen related receptor (ERR) signaling pathway from Tox21 library - cell viability counter screen (AID 1224834); note: nearly all actives have a fitted effect of over 30% in size; note: potency is the fitted concentration of half-maximal effect
# Procedure, shortened: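 Viability readout (CellTiter-Fluor fluorescence, 30 min at 37 C) multiplexed with the ERR assay; cells treated 17.5 h at 37 C with compounds delivered in DMSO.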
# [4] = qHTS assay to identify small molecule agonists of the constitutive androstane receptor (CAR) signaling pathway - cell viability counter screen (AID 1224836); note: series mostly up to about 92 µM; nearly all actives have a fitted effect of over 45% in size
# Procedure, shortened: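 Fluorescence from CellTiter-Fluor indicates live cells after 23 h exposure. The human hepatoma line expresses hCAR and a CYP2B6-2.2kb reporter. Incubation medium contains 0.75 uM PK11195 (final).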
# [5] = qHTS assay to identify small molecule antagonists of the constitutive androstane receptor (CAR) signaling pathway - cell viability counter screen (AID 1224837); note: series mostly up to about 92 µM; nearly all actives have a fitted effect of over 45% in size
# Procedure, shortened: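 Fluorescence from CellTiter-Fluor served as the viability signal. Human hepatoma HepG2 cells stably bearing hCAR and CYP2B6-2.2kb received compound plus CITCO (50 nM final) for 23 hr.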
# [6] = molecular target: Nuclear receptor subfamily 1 group I member 3 (Homo sapiens) (UniProt Q14994); experiment: qHTS assay to identify small molecule antagonists of the constitutive androstane receptor (CAR) signaling pathway (AID 1224838);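 note: HepG2 cells stably expressing hCAR with CYP2B6 luciferase reporter stimulated by CITCO; nearly all actives have a fitted effect of over 40% in size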; note: potency is the fitted concentration of half-maximal effect
# Sequence of Nuclear receptor subfamily 1 group I member 3 (Homo sapiens) (Q14994 whole entry, looked up): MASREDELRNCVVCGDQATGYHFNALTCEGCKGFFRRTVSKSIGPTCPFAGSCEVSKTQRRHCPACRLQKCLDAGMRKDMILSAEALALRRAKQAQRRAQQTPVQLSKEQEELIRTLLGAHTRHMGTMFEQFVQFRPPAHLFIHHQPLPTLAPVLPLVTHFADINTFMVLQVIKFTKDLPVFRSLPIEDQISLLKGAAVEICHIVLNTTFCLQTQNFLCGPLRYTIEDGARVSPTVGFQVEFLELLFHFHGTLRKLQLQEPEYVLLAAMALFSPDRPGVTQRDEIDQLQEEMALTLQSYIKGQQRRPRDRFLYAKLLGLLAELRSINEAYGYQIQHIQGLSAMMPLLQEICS
# Procedure, shortened: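 Quantitative HTS in double-stable HepG2-CYP2B6-hCAR cells. After 4 h plating, cells get compound (15 concentrations) and CITCO at 50 nM final, incubate 24 h at 37 C, then ONE-Glo luminescence is read.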
# [7] = qHTS assay to identify small molecule antagonists of the estrogen related receptor signaling pathway with the pleiotropic PPARgamma coactivator (PGC) from Tox21 10K library - cell viability counter screen (AID 1224840; active = well fitted cell-killing curve with a large enough effect in the repeat runs, not every such curve was filed as active; note: nearly all actives have a fitted effect of over 40% in size)
# Procedure, shortened: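 Compounds in DMSO, alongside positive and negative controls, were pinned onto PGC/ERR cells (2,000 per well). Exposure lasted 17.5 hours at 37 C, followed by a 30-minute CellTiter-Fluor incubation and fluorescence reading.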
# [8] = molecular target: Thyrotropin receptor (Homo sapiens) (UniProt P16473); experiment: qHTS assay to identify small molecule agonists of the thyroid stimulating hormone receptor (TSHR) signaling pathway (AID 1224843; calls by dose curve; note: nearly all actives have a fitted effect of over 45% in size)
# Sequence of Thyrotropin receptor (Homo sapiens) (P16473 whole entry, looked up): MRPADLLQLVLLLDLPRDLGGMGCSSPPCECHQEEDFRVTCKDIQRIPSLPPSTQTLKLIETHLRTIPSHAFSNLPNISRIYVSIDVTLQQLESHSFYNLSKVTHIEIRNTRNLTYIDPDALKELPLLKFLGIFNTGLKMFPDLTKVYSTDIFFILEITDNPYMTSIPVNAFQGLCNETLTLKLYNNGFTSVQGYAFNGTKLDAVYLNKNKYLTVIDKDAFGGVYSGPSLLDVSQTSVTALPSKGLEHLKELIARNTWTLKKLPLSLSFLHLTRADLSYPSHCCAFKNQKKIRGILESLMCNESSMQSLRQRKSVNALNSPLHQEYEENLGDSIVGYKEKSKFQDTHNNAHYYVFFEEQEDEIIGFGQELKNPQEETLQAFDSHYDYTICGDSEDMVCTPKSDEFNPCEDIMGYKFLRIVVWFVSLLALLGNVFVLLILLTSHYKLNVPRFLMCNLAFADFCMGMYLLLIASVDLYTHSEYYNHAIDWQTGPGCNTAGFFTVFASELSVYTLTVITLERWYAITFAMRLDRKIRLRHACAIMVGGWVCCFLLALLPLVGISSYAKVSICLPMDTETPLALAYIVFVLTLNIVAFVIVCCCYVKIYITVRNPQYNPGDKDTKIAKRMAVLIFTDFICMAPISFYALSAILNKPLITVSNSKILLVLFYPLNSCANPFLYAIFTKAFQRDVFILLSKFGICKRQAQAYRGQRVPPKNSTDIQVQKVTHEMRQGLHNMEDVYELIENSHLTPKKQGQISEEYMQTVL
# Procedure, shortened: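 TSHR-HEK293 cells in agonist mode, 30 min room-temperature step, then cAMP measured by competitive HTRF (cAMP-d2 with anti-cAMP cryptate) after 1 h at room temperature. Tested at 15 concentrations in triplicate.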
# [9] = qHTS assay to identify small molecule agonists of the hypoxia (HIF-1) signaling pathway - cell viability counter screen (AID 1224844; calls by dose curve; note: nearly all actives have a fitted effect of over 50% in size)
# Procedure, shortened: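 Luminescent ATP content (CellTiter-Glo, 30 min, room temperature) served as the viability measure in HRE-bla ME-180 cells exposed to compounds for 17 hrs in low-serum medium (0.5% dialyzed FBS).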
# [10] = molecular target: Luciferin 4-monooxygenase (Photinus pyralis) (UniProt P08659); experiment: qHTS assay to identify small molecule inhibitors of firefly luciferase (AID 1224835); note: nearly all actives have a fitted effect of over 25% in size; note: potency is the fitted concentration of half-maximal effect
# Sequence of Luciferin 4-monooxygenase (Photinus pyralis) (P08659 whole entry, looked up): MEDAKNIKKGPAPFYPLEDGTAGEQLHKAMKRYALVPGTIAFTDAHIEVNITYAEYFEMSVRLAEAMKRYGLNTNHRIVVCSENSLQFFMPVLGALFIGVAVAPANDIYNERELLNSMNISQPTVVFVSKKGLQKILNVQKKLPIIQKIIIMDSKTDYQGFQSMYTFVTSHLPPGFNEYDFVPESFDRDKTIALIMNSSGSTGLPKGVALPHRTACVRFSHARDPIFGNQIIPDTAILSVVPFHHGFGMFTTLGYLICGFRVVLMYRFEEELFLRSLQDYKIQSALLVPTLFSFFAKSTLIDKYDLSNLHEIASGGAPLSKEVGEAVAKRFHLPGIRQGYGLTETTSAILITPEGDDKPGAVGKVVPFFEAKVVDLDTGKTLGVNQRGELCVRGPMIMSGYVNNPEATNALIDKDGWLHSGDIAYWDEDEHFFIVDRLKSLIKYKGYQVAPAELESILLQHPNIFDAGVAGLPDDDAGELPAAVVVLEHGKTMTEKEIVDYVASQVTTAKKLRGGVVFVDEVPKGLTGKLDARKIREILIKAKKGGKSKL
# Procedure, shortened: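 Biochemical qHTS: compounds run as interplate titrations against purified firefly enzyme, with D-luciferin and ATP each at its KM concentration. Light output recorded by CCD imaging.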
# [11] = molecular target: Nuclear receptor subfamily 1 group I member 3 (Homo sapiens) (UniProt Q14994); experiment: qHTS assay to identify small molecule agonists of the constitutive androstane receptor (CAR) signaling pathway (AID 1224839); note: nearly all actives have a fitted effect of over 15% in size; note: potency is the fitted concentration of half-maximal effect
# Procedure, shortened: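 Stable hCAR/CYP2B6-2.2kb HepG2 line in DMEM with 10% FBS; compounds (15 concentrations) and 0.75 uM PK11195 final, 24 h at 37 C/5% CO2, then ONE-Glo luminescence after 30 min.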
# [12] = qHTS assay to identify small molecule agonists of the RXR signaling pathway - cell viability counter screen (AID 1159529); note: nearly all actives have a fitted effect of over 50% in size; note: potency is the fitted concentration of half-maximal effect
# Procedure, shortened: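 Tox21 10K compounds were tested for cytotoxicity against GeneBLAzer RXR-alpha HEK 293T cells grown in 2% charcoal-stripped FBS. Exposure lasted 16 hr at 37 C, 5% CO2; viability read by CellTiter-Glo luminescence.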
# [13] = qHTS assay to identify small molecule agonists of the estrogen related receptor signaling pathway with the pleiotropic PPARgamma coactivator (PGC) from Tox21 10K library (AID 1224842); note: nearly all actives have a fitted effect of over 15% in size
# Procedure, shortened: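 PGC/ERR reporter cell line, 2,000 cells per well, incubated 6 h at 37 C before 23 nL compound in DMSO was added. After 18 h at 37 C, One-Glo luminescence read following 30 min at room temperature.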
# [14] = qHTS assay to identify small molecule agonists of the retinoic acid receptor (RAR) signaling pathway (AID 1159553)
# Procedure, shortened: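 Cell line C3RL4, RARE luciferase reporter. Treatment: compounds in DMSO, 6 hr, 37 C, 5% CO2, after overnight plating. Detection: luminescence, 30 min RT after reagent.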
# [15] = qHTS assay to identify small molecule antagonists of the estrogen related receptor signaling pathway with the pleiotropic PPARgamma coactivator (PGC) cell viability counter screen (AID 1224822;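 note: series mostly up to about 46 µM; viability read after 17.5 h compound exposure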)
# Procedure, shortened: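 qHTS format, DMSO compound stocks pin-transferred onto PGC/ERR cells 6 h after plating; 17.5 h exposure at 37 C, then CellTiter-Fluor fluorescence.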
# [16] = qHTS assay to identify small molecule antagonists of the estrogen related receptor signaling pathway with the pleiotropic PPARgamma coactivator (PGC) from Tox21 10K library (AID 1224841; call rule not given here; note: actives are mostly falling curves and most rising ones were filed inactive; nearly all actives have a fitted effect of over 50% in size; note: potency is the fitted concentration of half-maximal effect)
# Procedure, shortened: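 Compound exposure ran 18 hours at 37 C in PGC/ERR cells (2,000/well) that had first rested 6 hours in a 37 C/5% CO2 incubator. Luciferase activity was then detected with One-Glo after a 30-minute room-temperature step.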
SMILES,Potency [1],Potency [2],Potency [3],Potency [4],Potency [5],Potency [6],Potency [7],Potency [8],Potency [9],Potency [10],Potency [11],Potency [12],Potency [13],Potency [14],outcome [15],Potency [16]
C[C@@H]1C[C@H]2O[C@@]3(O[C@@H]2C(C)(C)O)[C@H](O)[C@@]2(C)[C@@H]4CC[C@H]5C(C)(C)[C@@H](O[C@@H]6OC[C@@H](O)[C@H](O)[C@H]6O)CC[C@@]56C[C@@]46CC[C@]2(C)[C@@H]13,inactive,inactive,inactive,inactive,inactive,inactive,inactive,inactive,inactive,,,,,,,
CCO[Si](CCCCl)(OCC)OCC,inactive,inactive,inactive,inactive,inactive,inactive,inactive,inactive,inactive,inactive,inactive,,,,,
O=C(O)c1ccco1,,,inactive,inactive,inactive,,inactive,,inactive,inactive,,inactive,,,,
c1cc(CCCc2ccncc2)ccn1,,,inactive,inactive,inactive,inactive,inactive,inactive,inactive,inactive,inactive,inactive,inactive,,,
OCCN1CCN(CCCN2c3ccccc3C=Cc3ccccc32)CC1,inactive,inactive,,,,inactive,inactive,,inactive,inactive,inactive,,,,,
CC(=O)c1ccc2c(c1)N(CCCN(C)C)c1ccccc1S2,inactive,,,inactive,inactive,inactive,inactive,inactive,inactive,inactive,inactive,,,inactive,inactive,
CCCCCCCCCCCCN1CCCCCC1=O,inactive,inactive,inactive,inactive,inactive,inactive,inactive,,,,61.1 µM (active),,,inactive,,inactive
CCCCO,,,inactive,inactive,inactive,,inactive,inactive,inactive,,,inactive,,,,
O=C1OC(CN2CCOCC2)CN1/N=C/c1ccc([N+](=O)[O-])o1 (stereo not given),,,,inactive,inactive,,inactive,,inactive,inactive,,inactive,,inactive,,
Cc1oc(-c2ccccc2)nc1CCOc1cccc2c1ccn2CCC(=O)O,inactive,inactive,30.6 µM (active),inactive,,inactive,inactive,inactive,inactive,,inactive,,,,,
Cc1ccc(C(=O)Oc2ccc(C(O)CNC(C)(C)C)cc2OC(=O)c2ccc(C)cc2)cc1 (stereo not given),,,inactive,inactive,inactive,,inactive,,inactive,inactive,,19 µM (active),,,,
CCN(CC)c1ccc(C(=C2C=CC(=[N+](CC)CC)C=C2)c2cc(S(=O)(=O)O)ccc2S(=O)(=O)[O-])cc1,15 µM (active),11.9 µM (active),29.8 µM (active),,,11.9 µM (active),,,,12.3 µM (active),inactive,,,,,11.9 µM (active)
C[C@H](CCC(=O)O)[C@H]1CC[C@H]2[C@@H]3CC[C@@H]4C[C@H](O)CC[C@]4(C)[C@H]3C[C@H](O)[C@]12C,inactive,inactive,,inactive,inactive,inactive,,,,inactive,,,,inactive,,
